# Screens from PubChem.
# Sampled rows, rich in hits. Any-hit rate of the full collection: about 11%.
# Pf growth 48h – P. falciparum growth inhibition at 48 hours (one generation) | hit rate 5.9% among 310,000 | AID 504832 | P. falciparum luciferase growth in erythrocytes, 48 h | Potency, µM (doses to about 28.7 µM), for inactives: at the highest dose activity change, negative = inhibition, usual class: inhibitors; also: potency is read from the fitted curve at half-maximal effect; % is scaled to controls: 0 for no effect and ±100 for the full control effect
#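 In quantitative HTS format, infected erythrocytes bearing luciferase-reporter parasites were treated for a single generation at 37 C. Luminescence after adding detection reagent served as the growth measure.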
# VACV mCherry inh – vaccinia inhibition (mCherry reporter); Vaccinia virus mCherry reporter infection, fluorescence; Potency, µM (titrated, usually from 36.5 µM), inactives show at the highest dose activity change, negative = inhibition, actives largely listed as inhibitors; hit rate 0.63% among 310,000; AID 720579; calls by dose curve; tested in A549 cells; also: potency is read from the fitted curve at half-maximal effect; % is scaled to controls: 0 for no effect and ±100 for the full control effect; nearly all actives have a fitted effect of over 35% in size
# Pf growth 96h – inhibits malaria parasite growth, 96 h. P. falciparum luciferase reporter growth, 96 h. Potency, µM (series often up to 28.7 µM), for inactives: at the highest dose activity change, negative = inhibition, most hits filed as inhibitors. hit rate 6.9% among 320,000. AID 504834; also: potency is read from the fitted curve at half-maximal effect; % is scaled to controls: 0 for no effect and ±100 for the full control effect
#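 Plates of compound plus infected erythrocytes (2% hematocrit, 0.05% parasitemia final) incubate 96 hours, 37 C, 5% CO2. Detection reagent added; reduced luminescence from the parasites' luciferase reporter flags inhibition.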
# NS1 inh – influenza NS1 inhibition. Potency, µM (top dose mostly 46.1 µM), for inactives: top-dose activity, positive = more growth. hit rate 0.4% among 270,000. AID 2326; calls by dose curve; also: potency is read from the fitted curve at half-maximal effect; actives are rising curves; nearly all actives have a fitted effect of over 50% in size
#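 A cell-based growth assay was used: compounds that relieve NS1-induced slow growth of budding yeast raise OD600. Assay medium was yeast nitrogen base with ammonium sulphate and -URA supplement, pH 6.0, with 2% galactose.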
# Vaccinia Venus – vaccinia inhibition (Venus reporter); Vaccinia virus Venus reporter expression, fluorescence; Potency, µM (titrated, usually from 36.5 µM), for inactives: top-dose activity change, negative = inhibition, most hits filed as inhibitors; hit rate 0.46% among 330,000; AID 720580; calls by dose curve; tested in A549 cells; also: potency is read from the fitted curve at half-maximal effect; % is scaled to controls: 0 for no effect and ±100 for the full control effect; nearly all actives have a fitted effect of over 30% in size
# HCV inhibitor – HCV inhibition. Huh7.5.1 HCVcc-Cre infection, luciferase reporter, 44 h. Potency, µM (top dose mostly 41.8 µM), for the others: at the highest dose activity change, negative = inhibition, usual class: inhibitors. hit rate 3.4% among 340,000. AID 651820; also: potency is read from the fitted curve at half-maximal effect; % is scaled to controls: 0 for no effect and ±100 for the full control effect
#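 HCVcc-Cre virus at an moi near 0.5 was added right after compound to cells cultured 4 h from seeding (1,000 cells/well). Luciferase activity was determined 44 h later, 15 min after substrate addition at RT.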
# NS1 inh valid – validation of influenza NS1 protein function inhibitors. shares compounds with NS1 inh. influenza NS1 function cell assay, 15-point titration. activity change, negative = inhibition, % at 32.9 µM. 1,400 tested, under 10 active; calls by dose curve; also: 0% is about no effect
# Flu PR8 replic – influenza virus titer reduction, NS1 project. shares compounds with NS1 inh. MDCK infected influenza A/PR/8/34, virus titer TCID50; stronger effect = lower value. virus titer (log TCID50), log10 TCID50 at 5 µM. hit rate 30% among 95. AID 504647; call rule not given here
# * hit, by the source's call; i = inactive; ? = inconclusive; nt = no result given; [ ] = another dose, or the depositor's remark. Unless noted, calls follow the shape of the dose curve; as a rule, active = well fitted inhibition curve with a large enough effect; inconclusive = small, poorly fitted or top-dose-only effect, or another doubt; inactive = no such curve, though single readings can be large or run the other way.
SMILES,Pf growth 48h,VACV mCherry inh,Pf growth 96h,NS1 inh,Vaccinia Venus,HCV inhibitor,NS1 inh valid,others
Cc1ccc(-n2c(SCC(=O)Nc3ccc4c5c(cccc35)CC4)nc(O)c(C)c2=O)cc1,10%,-12%,15%,7.9µM*,-1%,-7%,38,
COc1ccc(N2CCN(S(=O)(=O)CCNC(=O)c3c(F)cccc3Cl)CC2)cc1,nt,-11%,nt,nt,-3%,nt,nt,
Cn1nc(-c2ccccc2)c(C(=O)Nc2ccc(C(F)(F)F)cc2)c1Cl,5%,-11%,30%,4%,-8%,-1%,nt,
Cc1cc(Oc2ccccc2)nc(NCc2ccccc2)n1,0%,-5%,0%,-16%,-14%,?,nt,
Cc1cc(NC(=O)CSc2nc3cc4c(cc3c(=O)n2CCc2ccccc2)OCO4)no1,-17%,nt,?,13µM*,nt,-9%,0,
O=C(C1CCCC1)N1CCC(CC2CC(c3cccc(Br)c3)=NO2)(C(=O)NCC2CCCCC2)CC1 (stereo unspecified),?,-1%,?,22µM*,-20%,-9%,-19,
CCOc1cc2oc(=O)c3c(c2cc1Cl)CCC3,21%,i,?,-6%,-12%,-17%,nt,
CCNC(=S)N/N=C(\C)c1cccc(OC)c1,1%,nt,-21%,-4%,nt,2%,nt,
O=C(Nc1ccccc1N1CCN(c2ccc(F)cc2)CC1)c1ccccc1,?,-7%,nt,?,-9%,10%,-27,
CCOc1cc(C(=O)NC(C)C2CC3CCC2C3)cc(OCC)c1OCC (stereo unspecified),nt,i[7.34 µM],nt,nt,2%[7.34 µM],-15%,nt,
CCCCC(=O)Nc1ccc2oc(-c3ccncc3)nc2c1,-2%,-1%,-19%,-16%,-14%,?,nt,
CCOC(=O)c1cc(NC(=O)COC)ccc1O,49%,nt,3%,-2%,nt,nt,nt,
COc1ccccc1-n1cc(-c2ccc(Br)cc2)[nH]c1=S,?,-24%,11%,4.5µM*,-6%,-28%,-10,
COc1ccc2cc(/C=N/NC(=O)c3ccc(CN(c4cccc(Cl)c4Cl)S(C)(=O)=O)cc3)c(Cl)nc2c1,?,i,?,13µM*,-14%,-16%,?,
Cc1cnc(C(=O)OCC(=O)NC(=O)NC(C)C)cn1,-8%,nt,20%,1.4µM*,0%,33%,-3,
COc1cccc(-n2c(SCc3cc(=O)oc4cc(O)c(O)cc34)nc3ccccc3c2=O)c1,34%,?,?,?,-19%,0%,-15,
COc1ccc(C)cc1NC(=O)C(Sc1nnc(-c2cccs2)o1)c1ccccc1 (stereo unspecified),?,-9%,?,11µM*,-10%,2%,-26,
Fc1cccc(-c2c(-c3ccccc3)ncc3cc(F)ccc23)c1,?,-1%,?,nt,-11%,?,nt,
CCOC(=O)NC(c1cccc(Cl)c1)C1CCCCCC1=O (stereo unspecified),nt,-13%,68%,2%,-11%,3%,nt,
CC(Sc1nc(N)cc(=O)[nH]1)C(=O)Nc1cccc(Cl)c1 (stereo unspecified),2%,-9%,-10%,10µM*,1%,-4%,7,
Cc1cc(-c2ccccc2)c2c(=O)[nH][nH]c2n1,5%,-13%,9%,10µM*,-11%,16%,?,
COc1ccc(-n2ccnc2CN2CCCC(CO)(Cc3cccc(OC)c3)C2)cc1 (stereo unspecified),?,-3%,?,-6%,-4%,-11%,nt,
C(=C\c1c[nH]c2ccccc12)/c1ccnc2ccccc12,nt,?,nt,nt,-29%,nt,nt,
CCOc1ccc(NC(=S)N(CCc2c(C)[nH]c3ccc(C)cc23)Cc2ccco2)cc1,?,i,?,11µM*,-14%,11µM*,-33,
CN(C)c1oc(-c2ccc(OCc3ccc(Cl)cc3)cc2)nc1C#N,11%,-12%,?,10µM*,-13%,-1%,-3,
SMILES,Pf growth 48h,VACV mCherry inh,Pf growth 96h,NS1 inh,Vaccinia Venus,HCV inhibitor,NS1 inh valid,others
O=C(N/N=C/C=C/c1ccccc1[N+](=O)[O-])c1cc(-c2ccccc2)n[nH]1,?,i,?,2.2µM*,-10%,17%,10,
CC(=O)N1CCN(CC(O)COc2ccc(Br)cc2)CC1 (stereo unspecified),4%,nt,?,16%,nt,10%,nt,
N/N=c1\sc2ccccc2n1-c1ccccc1,6%,-13%,4%,11µM*,-5%,-19%,25,Flu PR8 replic=8
Cc1ccccc1Nc1nc(N)nc(CSCC(=O)Nc2cccc(Br)c2)n1,-5%,i,-13%,?,-16%,-8%,-11,
CCOC(=O)C(Cc1ccc(NC(C)=O)cc1)N1C(=O)c2ccccc2C1=O (stereo unspecified),-22%,nt,-3%,nt,nt,-7%,nt,
Cc1ccnc(NC(=O)c2ccc3c(c2)NC(=O)C(C)S3)c1 (stereo unspecified),136%,nt,246%,nt,nt,-21%,nt,
COc1ccc(NC(=S)N(CCc2c(C)[nH]c3ccc(C)cc23)Cc2cccs2)cc1,0%,?,-96%,11µM*,?,?,-25,
Cc1c(Cl)c([N+](=O)[O-])nn1CCCC(=O)Nc1sc2c(c1C(N)=O)CCC(C)C2 (stereo unspecified),-4%,-14%,27%,-6%,-16%,-14%,nt,
N#Cc1c(SCC(=O)O)nc(-c2ccccc2)c2c1CCCC2,20%,-24%[1.46 µM],?,-54%,-15%,8%,nt,
COC(=O)C1=C(N)Oc2cc(C)n(C)c(=O)c2C1c1ccc(Cl)c(Cl)c1 (stereo unspecified),-10%,nt,?,-8%,-5%,-25%,nt,
CC(CN1CCOCC1)OC(=O)/C=C/c1ccccc1 (stereo unspecified),85%,i,4%,1%,-6%,9%,nt,
O=C(N/N=C\c1ccc(OC(=O)c2ccco2)cc1)c1ccc(Cl)cc1,52%,nt,28%,4%,nt,9%,nt,
CN(C)S(=O)(=O)c1ccc(Cl)c(NC(=O)COC(=O)CNC(=O)c2ccco2)c1,-7%,nt,15%,nt,nt,19%,nt,
COc1ccc(NC(=O)CSc2nc3ccccc3c3nc4ccccc4n23)cc1,19%,-28%,?,7%,-19%,?,nt,
Clc1cccc(CN2CCC(Cc3ccccc3)CC2)c1,-12%,nt,121%,?,nt,-9%,-2,
CCC(=O)NC(c1cccs1)c1cc([N+](=O)[O-])c2cccnc2c1O (stereo unspecified),?,?,23%,-23%,?,?,nt,
Cn1c(=O)c2c(nc(NCCNC(=O)c3ccco3)n2Cc2ccc(Cl)cc2Cl)n(C)c1=O,?,i,18%,2%,-14%,-11%,nt,
